Experimental data taken from paper PMC13083723 (Patterns, 2026).
Among all 5,400 compounds or so, about 190 (3.5%) showed an effect of 50% or more. The sample as a whole holds a higher share of strong results than the screen did.

System: Vero-E6
Assay: primary screen, phospholipidosis by LipidTOX staining; higher = more effect of the substance
Details: 10 µM
Description: To measure drug-induced PLD in Vero-E6 cells, we used the HCS LipidTOX Red Phospholipidosis Detection Reagent (Invitrogen, #H34351), which is non-toxic to cell growth and remains well retained after aldehyde fixation. In this setup, compounds (at 10 μM concentration) and controls (amiodarone: 10 μM concentration; DMSO: 0.1 v/v %) were added to clear-bottom, 384-well plates (PhenoPlate 384-well, black, optically clear flat bottom, tissue-culture treated, Revvity #6057302) using the Echo Liquid Handler (Labcyte).

Structure (SMILES)	result_ITMP [%]
C[N@+]1(CC2CC2)CC[C@]23c4c5ccc(O)c4O[C@H]2C(=O)CC[C@@]3(O)[C@H]1C5	0.23
CN(CCc1ccc(Cl)c(Cl)c1)CCN1CCCC1	51.3
C=CC[C@]1(O)CC[C@H]2[C@@H]3CCC4=CCCC[C@@H]4[C@H]3CC[C@@]21C	0.46
CCCOC(C(=O)OC1CCN(C)CC1)(c1ccccc1)c1ccccc1	63.8
Cc1onc(O)c1C[C@H](N)C(=O)O [R4A_0004356_001 / SPE_K92493880]	-0.72
C[C@H]1CCC/C=C/[C@@H]2C[C@H](O)C[C@H]2[C@H](O)/C=C/C(=O)O1	-2.38
C#C[C@]1(O)CC[C@H]2[C@@H]3CCC4=CC(=O)CC[C@]4(C)[C@H]3CC[C@@]21C	-7.32
Oc1ccc2c3c1O[C@H]1c4[nH]c5ccccc5c4C[C@@]4(O)[C@@H](C2)N(CC2CC2)CC[C@]314	37.4
CN1[C@@H]2CC[C@H]1C[C@@H](OC(=O)c1cc(Cl)cc(Cl)c1)C2	9.65
CN1C[C@H](CNC(=O)OCc2ccccc2)C[C@@H]2c3cccc4c3c(cn4C)C[C@H]21	61.8
C[C@@H]1CN([C@H]2CC[C@](C#N)(c3ccc(F)cc3)CC2)CC[C@]1(C(=O)O)c1ccccc1	-9.01
CCN1C[C@]2(COC(=O)c3ccccc3N3C(=O)C[C@H](C)C3=O)CC[C@H](OC)[C@@]34[C@@H]5C[C@H]6[C@H](OC)[C@@H]5[C@](O)(C[C@@H]6OC)[C@@](O)([C@@H](OC)[C@H]23)[C@@H]14	0.37
COC(=O)C[C@](O)(CCC(C)(C)O)C(=O)O[C@@H]1C(OC)=C[C@]23CCCN2CCc2cc4c(cc2[C@H]13)OCO4	-10.1
CC(=O)OC[C@]12CCC(C)=C[C@H]1O[C@@H]1[C@H](O)[C@@H](OC(C)=O)[C@@]2(C)[C@]12CO2	-25.8
COc1cc2c(cc1OC)[C@@]13CCN4CC5=CCO[C@H]6CC(=O)N2[C@H]1[C@H]6[C@H]5C[C@H]43	1.12
